This note sets out measurements from PubChem BioAssay.

By inhibition is commonly meant the change of the read-out against control, counted positive when it falls.

Test in all cases: inhibition of PEG-3 promoter-driven reporter – cell-based, HeLa, luciferase, CREF/GAPDH counter-screen panel, dose response (AID 624167)
Assay [1] has as its target PEG-3 (UniProt Q6IN02). As to conditions: CREF/GAPDH counter-screens; HeLa PEG-Prom luciferase reporter, overnight, run 1, dose range 1, at 100 µM (top of the series) unless noted.
The target of assay [2] is PEG-3 (UniProt Q6IN02). As to conditions: CREF/GAPDH counter-screens; HeLa PEG-Prom luciferase reporter, overnight, run 2, dose range 1, at 100 µM (top of the series) unless noted.
PEG-3, sequence (Q6IN02 whole entry, looked up): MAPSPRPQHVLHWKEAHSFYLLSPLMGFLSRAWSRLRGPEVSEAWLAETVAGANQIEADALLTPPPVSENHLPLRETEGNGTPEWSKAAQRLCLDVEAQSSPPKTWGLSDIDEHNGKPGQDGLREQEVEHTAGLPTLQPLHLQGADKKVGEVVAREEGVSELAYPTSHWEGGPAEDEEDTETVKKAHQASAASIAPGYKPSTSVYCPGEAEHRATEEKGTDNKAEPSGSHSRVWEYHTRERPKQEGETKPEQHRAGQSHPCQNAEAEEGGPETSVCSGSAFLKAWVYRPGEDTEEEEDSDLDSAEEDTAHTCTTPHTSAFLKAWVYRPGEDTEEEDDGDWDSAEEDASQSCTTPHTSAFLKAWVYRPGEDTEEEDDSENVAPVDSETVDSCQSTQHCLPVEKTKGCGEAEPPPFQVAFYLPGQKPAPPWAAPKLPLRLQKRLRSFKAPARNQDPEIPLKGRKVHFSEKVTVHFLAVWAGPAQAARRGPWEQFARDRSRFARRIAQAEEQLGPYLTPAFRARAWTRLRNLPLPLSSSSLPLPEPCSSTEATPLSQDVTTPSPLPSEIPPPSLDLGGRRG
Assay [3] deals with Rat fibroblasts (CREF). As to conditions: CREF/GAPDH counter-screens; run 1, dose range 1, at 100 µM (top of the series). For orientation: Counterscreens check selectivity or assay interference.
Assay [4] relates to Rat fibroblasts (CREF). Conditions: CREF/GAPDH counter-screens; run 2, dose range 1, at 100 µM (top of the series).

Consider `CN(C)c1c([N+](=O)[O-])cc(N2C(=O)C=CC2=O)cc1[N+](=O)[O-]`, for which the inhibition came out at 102% in the assay with PEG-3 [1], 102% with PEG-3 [2], 101% in the assay with Rat fibroblasts (CREF) [3] and 100% in the assay on Rat fibroblasts (CREF) [4].

Regarding `N=c1n(CCN2CCCCC2)c2ccccc2n1CC(O)c1ccc(Cl)c(Cl)c1` (stereo unspecified), the inhibition with PEG-3 [1] worked out at 99.3%; with PEG-3 [2] it was 98.6%; with Rat fibroblasts (CREF) [3], 100%; in the assay with Rat fibroblasts (CREF) [4], 99.7%.

Turning to `Brc1ccc(N/N=C(/N=Nc2nn[nH]n2)c2ccccc2)cc1`, the inhibition with PEG-3 [1] is 100%; with PEG-3 [2], 99.8%; in the assay on Rat fibroblasts (CREF) [3], 75.7%; in the assay on Rat fibroblasts (CREF) [4], 70%.

Take `COC(CNC(=O)c1ccc2c3c(onc13)-c1ccccc1C2=O)OC`: the inhibition with PEG-3 [1] worked out at 102%; in the assay with PEG-3 [2], 102%; in the assay with Rat fibroblasts (CREF) [3], 98.9%; in the assay on Rat fibroblasts (CREF) [4], 100%.

On to `C(=N\Nc1ccc2ccccc2n1)/c1ccc2c(c1)OCCO2`, for which the inhibition was 98.4% with PEG-3 [1], 96.2% with PEG-3 [2], 53.6% with Rat fibroblasts (CREF) [3] and 101% in the assay with Rat fibroblasts (CREF) [4].

Regarding `CC(=O)c1ccc(-c2cnc3c(NC=O)cc(-c4ccccc4Oc4ccccc4)cn23)cc1`, the inhibition with PEG-3 [1] is 38.3%; with PEG-3 [2], 56.6%; in the assay with Rat fibroblasts (CREF) [3], -25.1%; with Rat fibroblasts (CREF) [4], 94.9%.

For the compound `CN(C)c1ccc(/C=C/c2ccc3ccccc3n2)cc1`, the inhibition with PEG-3 [1] was determined as 96.6%; with PEG-3 [2], 96%; in the assay on Rat fibroblasts (CREF) [3], 96.6%; with Rat fibroblasts (CREF) [4] it was 95.8%.

As to `CN(C)CC1CCC/C(=C\c2ccc(OC(=O)c3ccc(Cl)cc3)cc2)C1=O` (stereo unspecified), the inhibition in the assay with PEG-3 [1] was 97.7%; with PEG-3 [2], 99%; in the assay with Rat fibroblasts (CREF) [3], 51.4%; in the assay on Rat fibroblasts (CREF) [4], -21.7%.

Regarding `COc1ccc(CCN2C(=O)C=CC2=O)cc1OC`, the inhibition in the assay with PEG-3 [1] was 102%; in the assay with PEG-3 [2] it was 101%; in the assay on Rat fibroblasts (CREF) [3], 99.5%; with Rat fibroblasts (CREF) [4] it was 98.6%.

Turning to `CC(C)CC(=NNC(=O)c1ccncc1)c1cc(Cl)ccc1O`, the inhibition is 76.9% with PEG-3 [1]; 93.6% [run 2, dose range 1, at 50 µM] in the assay with PEG-3 [2]; 73.9% in the assay on Rat fibroblasts (CREF) [3]; 81.7% in the assay with Rat fibroblasts (CREF) [4].

In the case of `COC(=O)c1c(N)sc(C(=O)NCCc2ccccc2)c1C`, the inhibition in the assay with PEG-3 [1] was 101%; in the assay with PEG-3 [2] it was 102%; in the assay on Rat fibroblasts (CREF) [3], 93.6%; with Rat fibroblasts (CREF) [4] it was 92.9%.

Consider `CCOc1ccc2c(ccc(/C=C/c3cc(C)c4cccnc4c3O)[n+]2C)c1`, for which the inhibition is 101% with PEG-3 [1], 99.4% in the assay with PEG-3 [2], 98.8% in the assay with Rat fibroblasts (CREF) [3] and 98.5% with Rat fibroblasts (CREF) [4].

`Cc1ccc(-c2cc3c(N=O)c4ccccc4c-3n[nH]2)cc1`: the inhibition with PEG-3 [1] is 75.1%; with PEG-3 [2] it was 86.7%; with Rat fibroblasts (CREF) [3] it was 87.3%; in the assay with Rat fibroblasts (CREF) [4] it was 78.5%.

Consider `O=c1cnnc(N/N=C/c2ccccn2)[nH]1`, for which the inhibition with PEG-3 [1] was found to be 66.3%; in the assay with PEG-3 [2] it was 58.7%; in the assay with Rat fibroblasts (CREF) [3] it was 49.4%; in the assay on Rat fibroblasts (CREF) [4], 51.1%.

Regarding `Oc1c(Br)cc(Br)c2cccnc12`, the inhibition with PEG-3 [1] is 81.8%; in the assay with PEG-3 [2] it was 71%; with Rat fibroblasts (CREF) [3], 88.2%; in the assay with Rat fibroblasts (CREF) [4], 94.5%.

As to `O=C1C=CC(=O)N1c1ccc(-c2nc3ccccc3o2)cc1`, the inhibition with PEG-3 [1] came out at 99.3%; in the assay with PEG-3 [2], 101%; in the assay on Rat fibroblasts (CREF) [3] it was 101%; with Rat fibroblasts (CREF) [4] it was 100%.

`O=C(O)c1cccc(COc2ccc(CO)cc2Cl)c1`: the inhibition was found to be 97.3% with PEG-3 [1], 102% with PEG-3 [2], 91.5% with Rat fibroblasts (CREF) [3] and 91.1% in the assay on Rat fibroblasts (CREF) [4].

Regarding `CCc1ccc(/C=C2\SC(=S)N(CCCC(=O)Nc3cc(C)on3)C2=O)cc1`, the inhibition with PEG-3 [1] worked out at 80%; with PEG-3 [2] it was 87.3%; in the assay on Rat fibroblasts (CREF) [3], 29.1%; in the assay with Rat fibroblasts (CREF) [4], 27.4%.

As to `Cc1ccc2nc(-c3ccc4c(c3)OCCO4)cn2c1`, the inhibition with PEG-3 [1] stood at 98.2%; in the assay with PEG-3 [2] it was 99.6%; with Rat fibroblasts (CREF) [3], 100%; with Rat fibroblasts (CREF) [4] it was 99.9%.

For the compound `CCCC(=O)NC(c1ccccc1)c1ccc2cccnc2c1O` (stereo unspecified), the inhibition is 36.8% with PEG-3 [1]; 71% [run 2, dose range 1, at 25 µM] with PEG-3 [2]; 59% with Rat fibroblasts (CREF) [3]; 44.9% in the assay on Rat fibroblasts (CREF) [4].

As to `Cc1ccc(C(=O)Nc2nc3ccccc3[nH]2)cc1`, the inhibition in the assay with PEG-3 [1] is 89.8%; with PEG-3 [2], 88.1%; with Rat fibroblasts (CREF) [3], 99.2%; with Rat fibroblasts (CREF) [4], 98.7%.

`CN(C)c1ccc(/C=C/c2ccc3c4ccccc4ccc3[n+]2-c2ccccc2)cc1`: the inhibition was determined as 99.3% in the assay with PEG-3 [1], 98.8% with PEG-3 [2], 101% in the assay with Rat fibroblasts (CREF) [3] and 100% in the assay with Rat fibroblasts (CREF) [4].

Consider `O=C(Nc1nc2cc3c(cc2s1)OCO3)C1=COCCO1`, for which the inhibition was found to be 88.1% with PEG-3 [1], 94% with PEG-3 [2], 93.7% in the assay on Rat fibroblasts (CREF) [3] and 94% with Rat fibroblasts (CREF) [4].

Regarding `O=C(N/N=C/c1cc([N+](=O)[O-])ccc1O)c1ccc(COc2ccc3c(c2)CCC3)o1`, the inhibition with PEG-3 [1] is 52.4%; with PEG-3 [2] it was 95.1% [run 2, dose range 1, at 25 µM]; in the assay on Rat fibroblasts (CREF) [3], 29.5%; in the assay on Rat fibroblasts (CREF) [4], 55.1%.

Turning to `COc1ccc2c(c1)sc1nc(-c3ccccc3)cn12`, the inhibition was determined as 100% with PEG-3 [1], 97.3% with PEG-3 [2], 98.8% in the assay with Rat fibroblasts (CREF) [3] and 98.5% in the assay with Rat fibroblasts (CREF) [4].

Take `Cc1oc(-c2ccc3c(c2)OCCO3)cc1C(=O)O`: the inhibition turned out to be 101% with PEG-3 [1], 99.2% with PEG-3 [2], 84.4% with Rat fibroblasts (CREF) [3] and 81.3% with Rat fibroblasts (CREF) [4].

For the compound `Cc1ccc(-c2cc3c(nn2)-c2ccccc2C3=O)cc1`, the inhibition was determined as 98.6% with PEG-3 [1], 88.7% with PEG-3 [2], 92.8% in the assay on Rat fibroblasts (CREF) [3] and 94.8% in the assay with Rat fibroblasts (CREF) [4].

`O=C(Nc1ccc(Cc2ccncc2)cc1)c1ccc([N+](=O)[O-])o1`: the inhibition with PEG-3 [1] was 99.1%; with PEG-3 [2], 101%; in the assay on Rat fibroblasts (CREF) [3] it was 100%; in the assay on Rat fibroblasts (CREF) [4], 99.5%.

As for `O=C(/C=C\Nc1ccc2c(c1)OCO2)c1ccccn1`, the inhibition came to 102% in the assay with PEG-3 [1], 95.1% with PEG-3 [2], 98.9% in the assay on Rat fibroblasts (CREF) [3] and 97.2% in the assay with Rat fibroblasts (CREF) [4].

Regarding `CCN(CCO)c1ccc(N=Nc2cc(C)[nH]n2)cc1`, the inhibition was found to be 95.5% with PEG-3 [1], 98.9% with PEG-3 [2], 99.4% in the assay with Rat fibroblasts (CREF) [3] and 98.6% in the assay with Rat fibroblasts (CREF) [4].

Turning to `CCOC(=O)c1c(SCCN2CCCCC2)n(-c2ccccc2)c(=S)n(-c2ccccc2)c1=O`, the inhibition stood at 97.7% in the assay with PEG-3 [1], 102% in the assay with PEG-3 [2], 90.4% in the assay with Rat fibroblasts (CREF) [3] and 94.6% in the assay on Rat fibroblasts (CREF) [4].

Take `Cc1cc(C(=O)CN2C(=O)c3ccccc3S2(=O)=O)c(C)n1-c1ccccc1`: the inhibition with PEG-3 [1] was determined as 98.9%; with PEG-3 [2], 98%; in the assay on Rat fibroblasts (CREF) [3], 90.6%; with Rat fibroblasts (CREF) [4] it was 89.8%.

With `O=C(Nc1nc2ccccc2[nH]1)c1ccccc1F`, the inhibition was determined as 97.3% in the assay with PEG-3 [1], 98.3% with PEG-3 [2], 98.8% in the assay on Rat fibroblasts (CREF) [3] and 99.2% in the assay with Rat fibroblasts (CREF) [4].

`O=c1cc(-c2ccc(O)cc2)oc2ccc3ccccc3c12`: the inhibition with PEG-3 [1] was 99.4%; in the assay with PEG-3 [2] it was 101%; in the assay with Rat fibroblasts (CREF) [3], 98.1%; in the assay with Rat fibroblasts (CREF) [4], 97.1%.
